For 46 molecules, inhibition results are on record in ChEMBL document CHEMBL5606458, “ASAP - ZIKV NS2B-NS3 protease fluorescence single point” (2024).

In this assay the target is Nonstructural protein 3 (Zika virus) (UniProt A0A024AXB9).
The mark [1] stands for this setting: PRVABC59, Concentration 15.0 uM, Number of replicates 1.0.
Setting [2] is: PRVABC59, Concentration 50.0 uM, Number of replicates 1.0.

Molecules are shown by their SMILES. Hit rate of the full screen: of about 2,700 compounds, about 160 (5.9%) showed an effect of 50% or more. The entries come from a sample that favours strong results as a whole.

Chain of Nonstructural protein 3 (Zika virus) (A0A024AXB9 as listed by the source): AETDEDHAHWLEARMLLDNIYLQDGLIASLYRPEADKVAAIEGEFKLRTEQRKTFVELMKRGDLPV

Usually inhibition stands for the drop in the measured response relative to a control, in per cent. Turning to `Cc1cc(-c2nn(C)cc2NC(=O)c2ccccc2C(F)(F)F)[nH]n1`, the inhibition is, setting by setting: (PRVABC59, Concentration 49.5 uM, Number of replicates 2.0, Standard deviation 1.8946804704330402 %) -3.15%; (PRVABC59, Concentration 99.01 uM, Number of replicates 2.0, Standard deviation 0.666066751064398 %) -1.39%; (PRVABC59, Concentration 198.0 uM, Number of replicates 2.0, Standard deviation 1.3743584908968294 %) 2.3%. As to `O=C(Nc1cnc(Br)c(Cl)n1)c1cc(Cl)ccc1NS(=O)(=O)c1ccc(Oc2ccccc2Cl)cc1`, under setting [1], the inhibition came to 20.6%.

In the case of `O=Cc1ccc(N2CCC(C(=O)NCCc3ccc(C(F)(F)F)cc3)CC2)cc1`, under setting [2], the inhibition turned out to be 25.7%. As for `CCOC(=O)c1cc(Cn2cc(C3CCNCC3)c(C)n2)on1`, the inhibition is -0.431% (PRVABC59, Concentration 49.5 uM, Number of replicates 2.0, Standard deviation 3.597880558823145 %); -1.41% (PRVABC59, Concentration 99.01 uM, Number of replicates 2.0, Standard deviation 3.9852172616025077 %); -2.54% (PRVABC59, Concentration 198.0 uM, Number of replicates 2.0, Standard deviation 1.6156285466659275 %). Turning to `CC1(C)[C@H]2CC[C@]1(C)[C@H](NC(=O)C1CCN(c3ccc(C=O)cc3)CC1)C2`, the inhibition under setting [2] was -4.03%. Same read-out and setting: with `O=Cc1ccc(N2CCC(C(=O)Nc3cccc(Cl)c3Br)CC2)cc1` the figure was 21%. Take `c1cnc(N2CCOCC2)c(CN2CC[C@H](c3c[nH]c4ccccc34)C2)c1`: the inhibition came to 4.93% (PRVABC59, Concentration 49.5 uM, Number of replicates 2.0, Standard deviation 0.5816150455075427 %); 10.2% (PRVABC59, Concentration 99.01 uM, Number of replicates 2.0, Standard deviation 1.6761828626765602 %); 18.9% (PRVABC59, Concentration 198.0 uM, Number of replicates 2.0, Standard deviation 1.4600963075359947 %). `Nc1cccc2c(Cl)ccnc12`: the inhibition reads like this: (PRVABC59, Concentration 49.95 uM, Number of replicates 2.0, Standard deviation 13.26082141913299 %) 25%; (PRVABC59, Concentration 99.9 uM, Number of replicates 2.0, Standard deviation 5.807935528538471 %) 61.3%. In the case of `Nc1ccc(Cl)c2ncccc12`, the inhibition by setting is: (PRVABC59, Concentration 49.95 uM, Number of replicates 2.0, Standard deviation 10.856665376334321 %) 2.86%; (PRVABC59, Concentration 99.9 uM, Number of replicates 2.0, Standard deviation 9.901328830284072 %) 10.8%. For the molecule `Nc1ccc(Cl)c2cccnc12`, where the note is “PRVABC59, Concentration 99.9 uM, Number of replicates 2.0, Standard deviation 7.433905478836123 %”, the inhibition was -9.18%.

Take `Cc1ccc(CN(C(=O)C2CCN(c3ccc(C=O)cc3)CC2)C2CC2)s1`: the inhibition under setting [2] was found to be 27.6%. As to `Cc1cc(Cl)c2cccc(NC(=O)CCN)c2n1`, the inhibition is, setting by setting: (PRVABC59, Concentration 49.95 uM, Number of replicates 2.0, Standard deviation 0.2024559271573544 %) 95.1%; (PRVABC59, Concentration 99.9 uM, Number of replicates 2.0, Standard deviation 0.15816464699422608 %) 91.2%.

Turning to `Cc1cc(CO)c2cccc(NC(=O)Cc3cccc(CN)c3)c2n1`, the inhibition by setting is: (PRVABC59, Concentration 49.95 uM, Number of replicates 2.0, Standard deviation 2.002239649301327 %) 8.36%; (PRVABC59, Concentration 99.9 uM, Number of replicates 2.0, Standard deviation 0.9082841415474754 %) 22.1%. In the case of `Cc1cc(CO)c2cccc(NC(=O)[C@@H](N)CCN)c2n1`, the inhibition (PRVABC59, Concentration 49.95 uM, Number of replicates 2.0, Standard deviation 10.156724992387474 %) came out at 7.81% and the inhibition (PRVABC59, Concentration 99.9 uM, Number of replicates 2.0, Standard deviation 27.740304464442595 %) stood at 6.58%. With `Cc1cc(CO)c2cccc(NC(=O)c3nc(N)n[nH]3)c2n1`, the inhibition amounted to 28.9% (PRVABC59, Concentration 49.95 uM, Number of replicates 2.0, Standard deviation 1.6810779662500097 %) and 60.8% (PRVABC59, Concentration 99.9 uM, Number of replicates 2.0, Standard deviation 2.6897269039186593 %). With `Cc1cc(CO)c2cccc(NC(=O)CCN)c2n1`, the inhibition reads like this: (PRVABC59, Concentration 49.95 uM, Number of replicates 2.0, Standard deviation 0.34164167967973086 %) 58.9%; (PRVABC59, Concentration 99.9 uM, Number of replicates 2.0, Standard deviation 0.25939261057290325 %) 94.2%. For the molecule `CC(=O)N[C@@H](CCCN)C(=O)Nc1cccc2c(Cl)cc(C)nc12`, the inhibition (PRVABC59, Concentration 99.9 uM, Number of replicates 2.0, Standard deviation 3.96053156793845 %) was found to be 2.63%. On to `CC(=O)N[C@@H](CCCCN)C(=O)Nc1cccc2c(Cl)cc(C)nc12`, for which the inhibition (PRVABC59, Concentration 49.95 uM, Number of replicates 2.0, Standard deviation 3.802363243631691 %) came to 19.9% and the inhibition (PRVABC59, Concentration 99.9 uM, Number of replicates 2.0, Standard deviation 2.8723353743500515 %) was 37.2%. As to `Cc1cc(CO)c2cccc(Cc3ccccc3NC(=O)c3nc(N)n[nH]3)c2n1`, the inhibition (PRVABC59, Concentration 49.95 uM, Number of replicates 2.0, Standard deviation 1.1858913556413317 %) was -1.17% and the inhibition (PRVABC59, Concentration 99.9 uM, Number of replicates 2.0, Standard deviation 1.6592298829189325 %) was determined as 2.56%. `Cc1cc(CO)c2cccc(Cc3cccc(NC(=O)c4nc(N)n[nH]4)c3)c2n1`: the inhibition reads like this: (PRVABC59, Concentration 49.95 uM, Number of replicates 2.0, Standard deviation 3.2981012364268594 %) -0.767%; (PRVABC59, Concentration 99.9 uM, Number of replicates 2.0, Standard deviation 3.2421151330326254 %) 4.54%. As for `O=C(Nc1c(Cl)cncc1Cl)c1cc(Cl)ccc1NS(=O)(=O)c1ccc(Oc2ccccc2Cl)cc1`, the inhibition under setting [1] is 22%.

As for `O=Cc1ccc(N2CCC(C(=O)NC[C@@H](c3ccc(Cl)cc3)N3CCCC3)CC2)cc1`, the inhibition under setting [2] is 18.7%. As for `O=Cc1ccc(N2CCC(C(=O)Nc3nc4cc(Cl)ccc4s3)CC2)cc1`, the inhibition under setting [2] came to 22.7%. As for `CN1CCN(c2ccccc2NC(=O)C2CCN(c3ccc(C=O)cc3)CC2)CC1`, the inhibition under setting [2] stood at 22.1%. Take `O=C(Nc1cccc2cccnc12)C1CCNCC1`: the inhibition is, setting by setting: (PRVABC59, Concentration 49.95 uM, Number of replicates 2.0, Standard deviation 0.5440976068370852 %) 42.6%; (PRVABC59, Concentration 99.9 uM, Number of replicates 2.0, Standard deviation 0.5440976068370852 %) 92%.

For `N[C@@H]1CCCC[C@H]1C(=O)Nc1cccc2cccnc12`, the inhibition (PRVABC59, Concentration 99.9 uM, Number of replicates 2.0, Standard deviation 1.8980185851288 %) was -8.2%. For the molecule `CC(=O)N[C@@H](CCCN)C(=O)Nc1cccc2cccnc12`, the inhibition (PRVABC59, Concentration 49.95 uM, Number of replicates 2.0, Standard deviation 1.6196420224622259 %) is 19.2% and the inhibition (PRVABC59, Concentration 99.9 uM, Number of replicates 2.0, Standard deviation 2.0688397621434533 %) amounted to 38.7%. `O=C(c1cc(Cl)ccc1NS(=O)(=O)c1ccc(Oc2ccccc2Cl)cc1)N1CCC(O)(c2ccc(Cl)cc2)CC1`: the inhibition under setting [1] stood at 26.1%.

Regarding `O=C(N[C@H](CO)CC1CCCCC1)c1cc(Cl)ccc1NS(=O)(=O)c1ccc(Oc2ccccc2Cl)cc1`, under setting [1], the inhibition came to 40.7%. For the molecule `O=C(N[C@H](CO)Cc1ccc(Cl)cc1)c1cc(Cl)ccc1NS(=O)(=O)c1ccc(Oc2ccccc2Cl)cc1`, under setting [1], the inhibition came to 50.2%. With `O=C(N[C@@H](Cc1ccccc1)c1ccccc1)c1cc(Cl)ccc1NS(=O)(=O)c1ccc(Oc2ccccc2Cl)cc1`, the inhibition under setting [1] worked out at 28.3%.

Regarding `O=C(N[C@H](c1ccccc1)c1ccco1)c1cc(Cl)ccc1NS(=O)(=O)c1ccc(Oc2ccccc2Cl)cc1`, under setting [1], the inhibition came out at 53.4%.

For the molecule `O=C(N[C@@H](CO)Cc1ccccc1)c1cc(Cl)ccc1NS(=O)(=O)c1ccc(Oc2ccccc2Cl)cc1`, under setting [1], the inhibition was determined as 33.2%. As for `O=C(N[C@@H](c1ccccc1)c1ccc(Br)cc1)c1cc(Cl)ccc1NS(=O)(=O)c1ccc(Oc2ccccc2Cl)cc1`, under setting [1], the inhibition is 8.89%. As for `C[C@@H](NC(=O)c1cc(Cl)ccc1NS(=O)(=O)c1ccc(Oc2ccccc2Cl)cc1)c1cccc(Br)c1`, the inhibition under setting [1] was 35.8%.

In the case of `O=C(NC(c1ccccc1)c1ccccc1)c1cc(Cl)ccc1NS(=O)(=O)c1ccc(Oc2ccccc2Cl)cc1`, the inhibition under setting [1] was found to be 55%. Turning to `O=C(NCC(c1ccccc1)c1ccccc1)c1cc(Cl)ccc1NS(=O)(=O)c1ccc(Oc2ccccc2Cl)cc1`, the inhibition under setting [1] amounted to 12.2%. The same measure, in the same setting: with `Cc1ccc2ccccc2c1NC(=O)c1cc(Cl)ccc1NS(=O)(=O)c1ccc(Oc2ccccc2Cl)cc1` the figure was 26.4%. For `O=Cc1ccc(N2CCC(C(=O)N3CCC(Oc4ncccn4)CC3)CC2)cc1`, the inhibition under setting [2] was 25.2%.

For the molecule `O=Cc1ccc(N2CCC(C(=O)Nc3cc(Cl)nc(Cl)n3)CC2)cc1`, the inhibition under setting [2] worked out at 17.4%. Regarding `O=C(O)c1cccc(NC(=O)c2cccc(Br)c2)c1`, the inhibition by setting is: (PRVABC59, Concentration 49.5 uM, Number of replicates 2.0, Standard deviation 2.5009940749301487 %) -0.982%; (PRVABC59, Concentration 99.01 uM, Number of replicates 2.0, Standard deviation 3.0157213975013266 %) 0.926%; (PRVABC59, Concentration 198.0 uM, Number of replicates 2.0, Standard deviation 3.887437163113113 %) 4.65%. Turning to `CC(C)(CNC(=O)c1cc(Cl)ccc1NS(=O)(=O)c1ccc(Oc2ccccc2Cl)cc1)c1cccc(Cl)c1`, the inhibition under setting [1] was determined as 47.6%.

For `O=C(NC1CCN(Cc2ccccc2)CC1)c1cc(Cl)ccc1NS(=O)(=O)c1ccc(Oc2ccccc2Cl)cc1`, under setting [1], the inhibition is 8.32%. Take `O=Cc1ccc(N2CCC(C(=O)NCc3cc(F)ccc3Br)CC2)cc1`: for the setting “PRVABC59, Concentration 10.0 uM, Number of replicates 1.0”, the inhibition worked out at 4.33%. As for `CCCC[C@H](NC(C)=O)C(=O)N[C@H](C(=O)Nc1cccc(C(N)=O)c1)c1ccc(OCc2ccccc2)cc1`, the inhibition (PRVABC59, Concentration 49.5 uM, Number of replicates 2.0, Standard deviation 1.5133642763760644 %) was 0.392%; the inhibition (PRVABC59, Concentration 99.01 uM, Number of replicates 2.0, Standard deviation 2.3397962878359877 %) turned out to be 3.8%; the inhibition (PRVABC59, Concentration 198.0 uM, Number of replicates 2.0, Standard deviation 2.8724328178638086 %) was 7.97%. Turning to `NC(=O)c1cccc(NC(=O)[C@@H](NC(=O)c2ccc(Oc3ccc(C(F)(F)F)cc3)cc2)c2ccc(OCc3ccccc3)cc2)c1`, the inhibition was found to be 6.3% (PRVABC59, Concentration 49.5 uM, Number of replicates 2.0, Standard deviation 0.46044521626223894 %); 14.7% (PRVABC59, Concentration 99.01 uM, Number of replicates 2.0, Standard deviation 0.010097036204057861 %); 30.3% (PRVABC59, Concentration 198.0 uM, Number of replicates 2.0, Standard deviation 0.34129506399757725 %).
